A short description of test [1]: Drug repurposing screens with cells derived from glioblastoma tumor samples (AID 1345199). Further: nearly all actives have a fitted effect of over 40% in size. To be noted: GBM patient neurospheres viability, ATP luminescence, 48 h. Summed up: (§1)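 Four patient lines of CD133+ GBM neurospheres were screened at several concentrations; hits were retested in those lines plus three slower-growing GBM lines, using 48-hour treatment and ATP-based viability.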

Test [2] has as its system CASKI. Description: Primary qHTS to identify gynecologic anti-cancer compounds using libraries of approved drugs and bioactive compounds (AID 1345084). Further: nearly all actives have a fitted effect of over 55% in size. The conditions noted are these: Gynecologic cancer cell panel viability, ATPlite luminescence, 48 h; series mostly up to 57.5 µM. Summed up: (§2)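 48 h compound exposure at 37 C, 5% CO2; five-point qHTS. ATPlite luminescence readout of cell ATP.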

Test [3] concerns Es-2. The test is described as above. The conditions noted are these: Gynecologic cancer cell panel viability, ATPlite luminescence, 48 h; series mostly up to 57.5 µM. The procedure, abridged:
as §2
Background: ATP-based viability assays read luminescence as a measure of living cells.

Test [4] has as its system HeLa. The test is described as above. To be noted: Gynecologic cancer cell panel viability, ATPlite luminescence, 48 h; series mostly up to 57.5 µM. Summed up:
as §2

Test [5] relates to Hek293T. The test is described as above. To be noted: Gynecologic cancer cell panel viability, ATPlite luminescence, 48 h, control line for the selectivity index; series mostly up to 57.5 µM. Summed up: as §2
Test [6] deals with JEG-3. The test is described as above. To be noted: Gynecologic cancer cell panel viability, ATPlite luminescence, 48 h; series mostly up to 57.5 µM. Summed up:
as §2

For test [7], the system named is PA-1. The description is as above. To be noted: Gynecologic cancer cell panel viability, ATPlite luminescence, 48 h; series mostly up to 57.5 µM. The procedure, abridged:
as §2

In test [8] the test system is Tov112D. Described as above. To be noted: Gynecologic cancer cell panel viability, ATPlite luminescence, 48 h; series mostly up to 57.5 µM. The procedure, abridged: as §2
Test [9] in a line: qHTS assay to identify inhibitors of the type 1 interferon - major histocompatibility complex class I in skeletal muscle: Counter screen cell viability and HiBit confirmation (AID 1347412). On all read-outs here: nearly all actives have a fitted effect of over 60% in size. The conditions noted are these: iHSKM muscle cells + IFN-b, HiBiT or CellTiter-Glo, 24 h; for Potency: HiBiT; for activity change, negative = inhibition: Viability, at 45.9 µM (top of the series). Summed up: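 After 24 h with human IFN-beta (4 ng/ml) and compound titrations (top 46 uM final, 1:3, 12 points), HLA-B HiBit myoblasts were lysed for either Nano-Glo HiBiT luminescence or CellTiter Glo viability on paired plates.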

Test [10] relates to OV90. Description: Primary qHTS to identify gynecologic anti-cancer compounds using libraries of approved drugs and bioactive compounds (AID 1345084). Further: nearly all actives have a fitted effect of over 55% in size. The conditions noted are these: Gynecologic cancer cell panel viability, ATPlite luminescence, 48 h; series mostly up to 57.5 µM. The procedure, abridged: as §2
On the technique in general: qHTS replaces the single test concentration by a dilution series.

Test [11] relates to Tov-21-G. The description is as above. To be noted: Gynecologic cancer cell panel viability, ATPlite luminescence, 48 h; series mostly up to 57.5 µM. Summed up:
as §2

For test [12], the system named is astro (control astrocytes). Nature of the test: Drug repurposing screens with cells derived from glioblastoma tumor samples (AID 1345199). Further: nearly all actives have a fitted effect of over 40% in size. To be noted: viability, ATP luminescence, 48 h; series mostly up to 45.9 µM. The procedure, abridged: as §1
For test [13], the system named is SKOV3. Nature of the test: Primary qHTS to identify gynecologic anti-cancer compounds using libraries of approved drugs and bioactive compounds (AID 1345084). Further: nearly all actives have a fitted effect of over 55% in size. To be noted: Gynecologic cancer cell panel viability, ATPlite luminescence, 48 h; series mostly up to 57.5 µM. The procedure, abridged: as §2
The mark [14] stands for this setting: at 45.9 µM (top of the series), tumour line B.
The mark [15] stands for this setting: at 46.1 µM (top of the series), tumour line C.
Where [16] appears, read: at 20 µM (top of the series), tumour line C.
Setting [17] is: at 21.2 µM (top of the series), tumour line B.
Where [18] appears, read: at 21.2 µM (top of the series), tumour line D.
[19] abbreviates: at 45.9 µM (top of the series), tumour line D.
[20] abbreviates: at 46 µM (top of the series), tumour line A.

Inconclusive results are not listed. A number with no mark means an inactive call. The source made the active and inactive calls. The call rests on the fitted dose curve; in most records, active means well fitted curve in the direction sought with a large enough effect; inconclusive means small, poorly fitted or top-dose-only effect, or another doubt; inactive means no such curve, though single readings can be large; an effect the other way counts as inactive or inconclusive.
On the % scale 0 is the no-effect control and ±100 the full control effect; potency means the concentration at half of the fitted maximal effect.

Consider `CC(=O)Oc1cc(C)c(OC(C)=O)c2ccccc12`, for which the activity, negative = cell killing in [1] (setting [14]) is -16.5%; in test [1] (setting [15]), 0.711%.
On to `CC(C)NCC1CCc2cc(CO)c([N+](=O)[O-])cc2N1` (centres undefined), for which the activity, negative = cell killing in test [1] (setting [16]) is -4.59%; in [1] (setting [17]) it was -15%; in test [1] (setting [18]), -4.44%.
Take `O=S(=O)(O)c1ccc2c(N=Nc3ccc(S(=O)(=O)O)c4ccccc34)c(O)c(S(=O)(=O)O)cc2c1`: the activity, negative = cell killing is -24.2% in [1] (setting [19]) and -9.01% in [1] (setting [15]).
Turning to `CN(C)C/C=C/C(=O)Nc1ccc(C(=O)Nc2cccc(Nc3ncc(Cl)c(-c4c[nH]c5ccccc45)n3)c2)cc1`, the Potency was 0.794 µM (active) in [2]; 1.78 µM (active) in test [3]; 0.891 µM (active) in test [4]; 1.26 µM (active) in [5]; 3.55 µM (active) in test [6]; 0.891 µM (active) in [7]. Further, the Potency was 0.631 µM (active) in test [8] and 0.442 µM (active) in [9]. Besides, the activity change, negative = inhibition in test [9] was -19.3%.
As to `C=C1CC[C@@H]2[C@](C)(CC[C@H](O)[C@@]2(C)CCC=C(C)C)[C@@H]1Cc1c[nH]c2ccccc12`, the Potency entry in test [2], in [3], in test [4], in test [5], in [6] and in test [10] was “inactive” throughout. Besides, the Potency entry in test [7], in test [11] and in test [8] was “inactive” each time.
With `O=C(O)C[C@H](O)C[C@H](O)/C=C/c1c(C2CC2)nc2ccccc2c1-c1ccc(F)cc1`, the Potency was 8.91 µM (active) in test [4], 10 µM (active) in [7], 11.2 µM (active) in [8] and 0.398 µM (active) in [12]. The Potency result in test [6] is “inactive”.
As to `Nc1ccn([C@@H]2C(F)=C(CO)[C@@H](O)[C@H]2O)c(=O)n1`, the Potency result in test [2], in [4], in [6] and in test [10] was “inactive” throughout. For the same compound, the Potency in [7] is 2.24 µM (active).
As for `CC(C)=CCC/C(C)=C/CC/C(C)=C/CC[C@]1(C)CCc2cc(O)cc(C)c2O1`, the Potency result in test [2], in [3], in test [4], in test [5], in test [6] and in test [10] was “inactive” each time. Also, the Potency entry in [7], in [11] and in test [8] was “inactive” in each case.
With `N[C@H](C(=O)O)[C@@H]1CC(Cl)=NO1`, the values for the activity, negative = cell killing in test [1] (setting [19]) and in [1] (setting [20]) were -29.2% and -38.5%, respectively. The Potency in test [1] (tumour line C) was 6.51 µM (active).
Regarding `Cc1cc(C)c(S(=O)(=O)N(Cc2ccc(-c3cccc(S(C)(=O)=O)c3)cc2)Cc2ccc(C(F)(F)F)o2)c(C)c1`, the Potency result in [2], in [3], in test [4], in [5], in [6] and in [10] was “inactive” in each case. Besides, the Potency entry in test [7], in [11] and in test [8] was “inactive” throughout.
For the compound `CNC(=O)c1ccc(Nc2ncc(C(F)(F)F)c(NCc3nccnc3N(C)S(C)(=O)=O)n2)cc1`, the Potency in [3] was 17.8 µM (active); in test [4], 10 µM (active); in [5] it was 8.91 µM (active); in [7], 4.47 µM (active); in [8] it was 22.4 µM (active); in [9] it was 3.52 µM (active). Further, the activity change, negative = inhibition in test [9] was -7.39%.
Consider `CC(C)(C)C(=O)OCOC(=O)[C@@H]1N2C(=O)[C@@H](N=CN3CCCCCC3)[C@H]2SC1(C)C`, for which the activity, negative = cell killing in test [1] (setting [16]) is -7.48%; in [1] (setting [17]), -4.41%; in test [1] (setting [18]), 17.4%; in test [1] (at 21.3 µM (top of the series), tumour line A), -13.2%. Besides, in [12], the Potency result is “inactive”.
As for `CC(=O)O[C@@H]1[C@H](O[C@@H]2OC[C@](O)(CO)[C@H]2O)[C@@H](O[C@@H]2O[C@@H](C)[C@H](O)[C@@H](O)[C@H]2O)[C@H](OC(=O)[C@]23CCC(C)(C)C[C@H]2C2=CCC4[C@@]5(C)C[C@H](O)[C@H](O[C@@H]6O[C@H](C(=O)O)[C@@H](O)[C@H](O)[C@H]6O)[C@@](C)(C(=O)O)C5CC[C@@]4(C)[C@]2(C)CC3)O[C@@H]1C` (some centres undefined), the activity change, negative = cytotoxicity in test [2] is 0.959% [at 11.6 µM]; in test [3], 1.8% [at 11.6 µM]; in [4], 0.991% [at 11.6 µM]; in test [5] it was 9.21% [at 11.6 µM]; in test [6], 0.39% [at 11.6 µM]; in test [10], 0.243% [at 11.6 µM]. The activity change, negative = cytotoxicity in test [7] is -6.11% [at 11.6 µM]; in test [11], 1.94% [at 11.6 µM]; in test [8], 2.89% [at 11.6 µM].
Take `CCc1nc(C(N)=O)c(Nc2ccc(N3CCC(N4CCN(C)CC4)CC3)c(OC)c2)nc1NC1CCOCC1`: the Potency in [2] was 7.08 µM (active); in test [4] it was 3.55 µM (active); in test [7], 2.24 µM (active); in [13], 1.12 µM (active). Also, the Potency result in test [3], in [6] and in test [10] was “inactive” each time.
As to `OCCO[C@@H]1[C@@H](O)[C@H](O)[C@@H](CO)O[C@@H]1O`, the activity, negative = cell killing in [1] (setting [14]) is -12.3%; in [1] (setting [19]), -11.5%; in test [1] (setting [20]), -14.9%; in test [1] (setting [15]) it was -19.4%. Moreover, the Potency result in test [12] is “inactive”.
For the compound `CC1(C)S[C@@H]2[C@H](NC(=O)C(C(=O)O)c3ccsc3)C(=O)N2[C@H]1C(=O)O` (some centres undefined), the activity, negative = cell killing in test [1] (setting [14]) is 5.71%; in test [1] (setting [19]), -0.709%; in test [1] (setting [20]) it was 0.915%; in [1] (setting [15]), -15.8%. For the same compound, the Potency result in [12] was “inactive”.
